The list is not random: actives were taken first. Their share in the collection is about 19%.
HT1080 IDH1KD tx = HT-1080 IDH1 knockdown cell toxicity (counter line) | HT-1080 IDH1 knockdown viability, ATP luminescence, 48 h | Potency, µM (titrated, usually from 46.1 µM), most hits filed as cytotoxic | hit rate 2% among 360,000
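CellTiter-Glo luminescence after 48 h compound exposure at 37 degrees C of IDH1-knockdown HT-1080 cells in 5% FBS RPMI. %Activity scaled between DMSO wells and cell-free media wells, with curves fitted and assigned curve classes.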
IL1B secr inh = blocks inflammasome-driven IL-1 beta release; THP-1 LPS/ATP IL-1B secretion, AlphaLISA, 16 h; hits give low values; activity change, % at 57.5 µM; hit rate 4.7% among 360,000; AID 743279; in the data active means activity change below about -50%; inconclusive means mostly about -30% to -49%
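THP-1 cells pretreated 1 hr with compounds (up to 57.5 uM final), then stimulated with LPS (250 ng/mL final) plus ATP (1.25 mM final); secreted IL-1B measured by AlphaLISA after 16 hr, decreased signal indicating inhibition.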
HT1080NT lethal = kills 2HG-producing HT-1080-NT fibrosarcoma cells. HT-1080-NT fibrosarcoma viability, CellTiter-Glo ATP luminescence, 48 h. Potency, µM (titrated, usually from 46.1 µM), usual class: cytotoxic. hit rate 1.6% among 360,000. AID 686970;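 further: NT is the 2HG producing partner of a matched IDH1 knockdown line; nearly all actives have a fitted effect of over 55% in size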
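A 48-hour cytotoxicity screen used HT-1080-NT cells plated 2 hours before compound delivery. ATP-based CellTiter-Glo luminescence measured viability, normalized to DMSO and no-cell controls.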
TDP1 cell noCPT = qHTS for Inhibitors of human tyrosyl-DNA phosphodiesterase 1 (TDP1): qHTS in cells in absence of CPT; DT40 Tdp1-/- hTDP1 cells, no CPT, ATP luminescence, 48 h; Potency, µM (series often up to 46.2 µM), most hits filed as inhibitors; hit rate 15% among 420,000; AID 686978, 2013; further: nearly all actives have a fitted effect of over 55% in size
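A cellular qHTS used chicken DT40 cells lacking endogenous Tdp1 but carrying stably transfected human TDP1. Compounds were applied without camptothecin, and cell growth kinetics were judged by ATP-dependent luminescence after ≥48 hr.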
ELG1 DNA repair = ELG1-dependent DNA repair inhibition. HEK293T ELG1-luciferase reporter, luminescence, 16 h; DNA damage induced by 5-fluorouridine. Potency, µM (top dose mostly 46.1 µM), usual class: inhibitors. hit rate 2.3% among 330,000; further: nearly all actives have a fitted effect of over 55% in size
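DMSO vehicle served as the neutral condition. Each well held 2,000 cells given 5-fluorouridine plus compound; after 16 hr at 37 °C/5% CO2, ONE-Glo was added and luciferase measured 30 min later.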
DT40 TDP1 CPT = DT40-hTDP1 cell growth loss with CPT. chicken DT40 Tdp1-/-;hTDP1 cells + 20 nM CPT, ATP luminescence, 48 h. Potency, µM (series often up to 46.2 µM), usual class: inhibitors. hit rate 12% among 420,000. AID 686979; further: nearly all actives have a fitted effect of over 55% in size
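Chicken DT40 Tdp1-/- cells stably complemented with human TDP1 were seeded at 400 cells/well in medium containing 20 nM camptothecin, exposed to pin-transferred compounds, and grown at 37 °C for at least 48 hr. Viability was read as ATP luminescence.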
Of the large screens only hits and unclear results are named; the others gave an inactive call. Unless noted, the call rests on the fitted dose curve; in most records, active means well fitted curve in the direction sought with a large enough effect; inconclusive means small, poorly fitted or top-dose-only effect, or another doubt; inactive means no such curve, though single readings can be large; an effect the other way counts as inactive or inconclusive.

CN1CCN(NC(=O)c2cn(-c3ccccc3)nc2-c2ccc(OC(F)F)cc2)CC1	IL1B secr inh inconclusive
CCc1c(C)c(C#N)c2nc3ccccc3n2c1Nc1cccc(C(F)(F)F)c1	TDP1 cell noCPT 16µM, DT40 TDP1 CPT 16µM (no result: HT1080 IDH1KD tx, IL1B secr inh, HT1080NT lethal, ELG1 DNA repair)
CCCN(C(=O)Cc1nc(-c2ccc(OC)cc2)no1)c1ccccc1C	TDP1 cell noCPT inconclusive, DT40 TDP1 CPT 20.6µM (no result: HT1080 IDH1KD tx, IL1B secr inh, HT1080NT lethal, ELG1 DNA repair)
COc1ccc(-c2noc(C3CCCN(C(=O)c4ccccc4OC)C3)n2)cc1 (stereo not given)	TDP1 cell noCPT 15µM, DT40 TDP1 CPT inconclusive
CCOc1ccc(N(CC(=O)Nc2cccc(Cl)c2)S(=O)(=O)c2c(C)noc2C)cc1	HT1080 IDH1KD tx inconclusive, HT1080NT lethal inconclusive, TDP1 cell noCPT 11.6µM, ELG1 DNA repair inconclusive, DT40 TDP1 CPT 13µM
C/C(=N\OC(=O)c1c(-c2c(F)cccc2Cl)noc1C)c1nccs1	TDP1 cell noCPT inconclusive
Cc1ccc(NC(=O)CN(c2ccccc2)S(=O)(=O)N(C)C)cc1	TDP1 cell noCPT inconclusive, DT40 TDP1 CPT inconclusive
CCCS(=O)(=O)NC(=O)C1(C)CCN(C(=O)c2cccnc2Oc2ccccc2)C1 (stereo not given)	none (no result: ELG1 DNA repair)
Cc1cc(OCCN2CCN(S(=O)(=O)c3ccccc3F)CC2)ccc1C(C)C	TDP1 cell noCPT 16µM, DT40 TDP1 CPT 21µM
Cc1cc(Br)c(NC(=O)c2c(-c3c(Cl)cccc3Cl)noc2C)c(Br)c1	TDP1 cell noCPT inconclusive, DT40 TDP1 CPT 21µM
CC(C)(C)c1cc(CCC(=O)NNC(=S)NC(=O)c2ccccc2)cc(C(C)(C)C)c1O	HT1080 IDH1KD tx inconclusive, HT1080NT lethal 15µM, TDP1 cell noCPT 3.7µM, DT40 TDP1 CPT 4.1µM
O=C(c1nc(-c2ccc(Cl)cc2)n2c1CCCCC2)N1CCN(c2ccccc2F)CC1	TDP1 cell noCPT 16.4µM, DT40 TDP1 CPT inconclusive (no result: HT1080 IDH1KD tx, IL1B secr inh, HT1080NT lethal, ELG1 DNA repair)
Cc1onc(-c2c(Cl)cccc2Cl)c1C(=O)N/N=C(\N)COc1ccc(Cl)cc1	HT1080 IDH1KD tx inconclusive, HT1080NT lethal inconclusive, TDP1 cell noCPT 5.2µM, ELG1 DNA repair inconclusive, DT40 TDP1 CPT 5.2µM
O=C(c1cccs1)N1CCCC(c2nc3c(nnn3Cc3c(Cl)cccc3Cl)c(=O)[nH]2)C1 (stereo not given)	TDP1 cell noCPT inconclusive, DT40 TDP1 CPT inconclusive
Cc1ccc(S(=O)(=O)N2C[C@H]3C(=O)C[C@@H](c4ccccc4)N(S(=O)(=O)c4ccc(C)cc4)[C@H]3C[C@H]2c2cccs2)cc1	TDP1 cell noCPT inconclusive (no result: ELG1 DNA repair)
CS(=O)(=O)N1CCC2(CCN(C(=O)Nc3cccc(C#N)c3)CC2)CC1	none (no result: HT1080 IDH1KD tx, IL1B secr inh, HT1080NT lethal, ELG1 DNA repair)
Cc1ccc(C)c(NC(=O)c2cc(S(=O)(=O)NCCC3=CCCCC3)ccc2F)c1	TDP1 cell noCPT 21µM, DT40 TDP1 CPT inconclusive (no result: HT1080 IDH1KD tx, IL1B secr inh, HT1080NT lethal, ELG1 DNA repair)
Cc1ccc(Cc2cnc(N3C(=N)SC(C)C3=O)s2)cc1 (stereo not given)	TDP1 cell noCPT inconclusive, ELG1 DNA repair inconclusive, DT40 TDP1 CPT inconclusive
O=c1[nH]c(SCc2ccccc2[N+](=O)[O-])nc2nc[nH]c12	none
Cc1ccc2nsnc2c1NC(=O)COc1ccccc1F	none
COC(=O)CCn1[nH]c(=O)c2ccccc2c1=O	none
Cc1cc2ccccc2nc1SCC(=O)N1CCCC1	none
O=C(c1nc(-c2ccc(Cl)cc2)n2c1CCCCC2)N1CCN(c2ccc(F)cc2)CC1	TDP1 cell noCPT 10.3µM, DT40 TDP1 CPT 23.1µM (no result: HT1080 IDH1KD tx, IL1B secr inh, HT1080NT lethal, ELG1 DNA repair)
CN(CC(=O)Nc1ccc(OC(F)(F)F)cc1)S(=O)(=O)c1cnc[nH]1	ELG1 DNA repair inconclusive
Nc1ncc(Br)cc1S(=O)(=O)NCCC(=O)NCc1ccc(F)cc1	none
CCc1nc2ccc(C(=O)NCC3CCCCC3)cn2c1N(CCC(C)C)CCN(C)C	HT1080 IDH1KD tx 16µM, HT1080NT lethal 18µM, TDP1 cell noCPT 26µM, DT40 TDP1 CPT 18µM (no result: ELG1 DNA repair)

Compound activity: PubChem, National Center for Advancing Translational Sciences (NCATS)
